# From PubChem BioAssay (Tox21)
# Inconclusive results are not listed. Calls of active or inactive are those of the source. The call rests on the fitted dose curve.
# Target: Acetylcholinesterase (Homo sapiens) (UniProt P22303)
# Test: Acetylcholinesterase (AChE) small molecule antagonists: enzyme-based qHTS assay (AID 1347397); further: nearly all actives have a fitted effect of over 55% in size
# Conditions: Potency: AChE enzyme activity inhibition; outcome: AChE enzyme activity inhibition; series mostly up to 115 µM; activity change, negative = inhibition: at the top concentration
# How it was run: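 Enzyme inhibition was scored from DTNB-detected thiocholine formed by recombinant human AChE acting on acetylthiocholine. The 30 min compound preincubation and 10 min substrate reaction were both run at room temperature, with DMSO as vehicle control.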
# On the % scale 0 is the no-effect control and ±100 the full control effect.
# Sequence of Acetylcholinesterase (Homo sapiens) (P22303 whole entry, looked up): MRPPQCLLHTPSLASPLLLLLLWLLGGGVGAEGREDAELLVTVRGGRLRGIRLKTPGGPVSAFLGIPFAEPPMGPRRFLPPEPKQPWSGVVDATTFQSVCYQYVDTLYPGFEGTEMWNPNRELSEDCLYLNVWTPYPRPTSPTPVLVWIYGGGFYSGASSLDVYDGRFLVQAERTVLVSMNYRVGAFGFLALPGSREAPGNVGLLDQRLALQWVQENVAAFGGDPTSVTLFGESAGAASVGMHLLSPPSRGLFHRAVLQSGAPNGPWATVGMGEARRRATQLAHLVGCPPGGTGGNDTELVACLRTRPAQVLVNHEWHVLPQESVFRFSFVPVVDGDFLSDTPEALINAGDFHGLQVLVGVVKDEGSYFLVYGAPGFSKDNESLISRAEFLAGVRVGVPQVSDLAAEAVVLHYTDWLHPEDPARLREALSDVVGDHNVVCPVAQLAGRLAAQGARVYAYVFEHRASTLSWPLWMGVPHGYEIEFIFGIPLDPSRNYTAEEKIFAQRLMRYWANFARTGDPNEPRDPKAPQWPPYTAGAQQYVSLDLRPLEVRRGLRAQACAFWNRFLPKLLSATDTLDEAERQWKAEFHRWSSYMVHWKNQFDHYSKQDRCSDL
row,Structure (SMILES),"activity change, negative = inhibition"
1,C1C[C@@H]2[C@H]3CC[C@H](C3)[C@@H]2C1,0.952% (inactive)
2,CCCCCCCCCCCCCCCCCC(=O)OCCCCCCCCCCCCCC(C)C,-1.09% (inactive)
3,CC(C)CCOC(=O)CC(C)C,-0.516% (inactive)
4,O=C(c1ccccc1)C1CCCCC1,-0.705% (inactive)
5,CN1[C@@H]2CC[C@H]1CC(OC(=O)C(O)c1ccccc1)C2 (stereo not given in full),-0.675% [at 53 µM] (inactive)
6,CC(C)=CCC/C(C)=C/COC=O,1.1% (inactive)
7,COc1cc(NS(=O)(=O)c2ccc(N)cc2)nc(C)n1,0.55% [at 53 µM] (inactive)
8,CC1=CC(=O)[C@H]2C[C@@H]1C2(C)C,0.839% (inactive)
9,Clc1ccccc1-c1nc(-c2ccncc2)no1,-0.248% [at 53 µM] (inactive)
10,Nc1ccn([C@@H]2O[C@H](CO)[C@@H](O)C2(F)F)c(=O)n1,-1.25% [at 53 µM] (inactive)
11,O=C(O)c1ccc(CO)o1,1.21% (inactive)
12,CC1(C)S[C@@H]2[C@H](N=CN3CCCCCC3)C(=O)N2[C@H]1C(=O)O,-1.08% [at 53 µM] (inactive)
13,COC(=O)c1cc(Cl)ccc1OC,0.932% [at 53 µM] (inactive)
14,CCCCN(CCCC)C(C(N)=O)c1ccc(OC)cc1 (stereo not given),0.641% [at 53 µM] (inactive)
15,c1ccc2cc3c4ccccc4c4ccccc4c3cc2c1,0.681% (inactive)
16,CC(=O)c1cc(C)oc1C,0.236% (inactive)
17,COc1ccc(OC(=O)N(CC(=O)O)Cc2ccc(OCCc3nc(-c4ccccc4)oc3C)cc2)cc1,0.436% [at 53 µM] (inactive)
18,O=S1OCCO1,-0.55% (inactive)
19,N#CCc1cccc(C(F)(F)F)c1,1.38% (inactive)
20,C=CCCCCCCCCCCCCCC,0.291% [at 23.6 µM] (inactive)

row,Structure (SMILES),"activity change, negative = inhibition"
1,CC(C)CCC(=O)CCC(C)C,-0.0308% (inactive)
2,CCOC(=O)C1=NN(c2ccc(Cl)cc2Cl)C(C)(C(=O)OCC)C1 (stereo not given),-1.36% (inactive)
3,CCCCCc1ccc(O)cc1,-4.5% (inactive)
4,Sc1nc2ccccc2s1,1.94% (inactive)
5,O=C(O)c1cc(Cl)cc([N+](=O)[O-])c1Cl,-0.789% (inactive)
6,Cc1ccc(=O)n(-c2ccccc2)c1,1.25% [at 53 µM] (inactive)
7,O=CN1CCOCC1,-0.0154% (inactive)
8,CC(C)=C1CC[C@@H](C)CC1=O,0.818% (inactive)
9,CCN(CC)CCNC(C(=O)OCCC(C)C)c1ccccc1 (stereo not given),-1.48% [at 53 µM] (inactive)
10,O=C(/C=C/c1ccc(O)c(O)c1)O[C@@H]1C[C@@](OC(=O)/C=C/c2ccc(O)c(O)c2)(C(=O)O)C[C@@H](O)[C@@H]1O,2.29% [at 53 µM] (inactive)
11,CC(C)O,2.04% (inactive)
12,CNCCS(=O)(=O)O,1.91% (inactive)
13,COP(=O)(O)OP(=O)(O)OC,1.32% (inactive)
14,SCCSCCS,1.23% (inactive)
15,O=C(O)c1ccccc1C(=O)Nc1ccc(S(=O)(=O)Nc2nccs2)cc1,0.0047% [at 53 µM] (inactive)
16,CCC(CC)C(C)CCOC(C)=O (stereo not given),0.46% (inactive)
17,CCCCCCCCC(=O)OCC(C)OC(=O)CCCCCCCC (stereo not given),-0.001% (inactive)
18,O=CN1CCCCC1,2.56% (inactive)
19,COc1ccnc(CS(=O)c2nc3ccc(OC(F)F)cc3[nH]2)c1OC (stereo not given),1.09% [at 53 µM] (inactive)
20,CC(C)Nc1ccc(NC(C)C)c2c1C(=O)c1ccccc1C2=O,-0.494% [at 53 µM] (inactive)

# Target: Acetylcholinesterase (Homo sapiens) (UniProt P22303)
# Test: Acetylcholinesterase (AChE) small molecule antagonists: fluorescence cell-based qHTS assay (AID 1347398); further: nearly all actives have a fitted effect of over 50% in size
# Conditions: SH-SY5Y cells; Potency: AChE activity; outcome: AChE activity; series mostly up to 115 µM; activity change, negative = inhibition: at the top concentration
# How it was run: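 Endogenous acetylcholinesterase of SH-SY5Y neuroblastoma cells is measured in situ. After overnight attachment and 30 min compound exposure, cells receive acetylthiocholine and Thiolite Green; fluorescence is read after 40 min at room temperature.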
row,Structure (SMILES),"activity change, negative = inhibition"
1,C1C[C@@H]2[C@H]3CC[C@H](C3)[C@@H]2C1,-1.27% (inactive)
2,CCCCCCCCCCCCCCCCCC(=O)OCCCCCCCCCCCCCC(C)C,-1.87% (inactive)
3,CC(C)CCOC(=O)CC(C)C,1.47% (inactive)
4,O=C(c1ccccc1)C1CCCCC1,1.78% (inactive)
5,CN1[C@@H]2CC[C@H]1CC(OC(=O)C(O)c1ccccc1)C2 (stereo not given in full),10.3% [at 53.7 µM] (inactive)
6,CC(C)=CCC/C(C)=C/COC=O,1.28% (inactive)
7,COc1cc(NS(=O)(=O)c2ccc(N)cc2)nc(C)n1,4.31% [at 53.7 µM] (inactive)
8,CC1=CC(=O)[C@H]2C[C@@H]1C2(C)C,0.0757% (inactive)
9,Clc1ccccc1-c1nc(-c2ccncc2)no1,0.949% [at 53.7 µM] (inactive)
10,Nc1ccn([C@@H]2O[C@H](CO)[C@@H](O)C2(F)F)c(=O)n1,2.42% [at 53.7 µM] (inactive)
11,O=C(O)c1ccc(CO)o1,1.77% (inactive)
12,CC1(C)S[C@@H]2[C@H](N=CN3CCCCCC3)C(=O)N2[C@H]1C(=O)O,-6.11% [at 53.7 µM] (inactive)
13,COC(=O)c1cc(Cl)ccc1OC,2.1% [at 53.7 µM] (inactive)
14,CCCCN(CCCC)C(C(N)=O)c1ccc(OC)cc1 (stereo not given),-1.75% [at 53.7 µM] (inactive)
15,c1ccc2cc3c4ccccc4c4ccccc4c3cc2c1,-3.11% (inactive)
16,CC(=O)c1cc(C)oc1C,3.02% (inactive)
17,COc1ccc(OC(=O)N(CC(=O)O)Cc2ccc(OCCc3nc(-c4ccccc4)oc3C)cc2)cc1,-6.61% [at 53.7 µM] (inactive)
18,O=S1OCCO1,8.25% (inactive)
19,N#CCc1cccc(C(F)(F)F)c1,1.64% (inactive)
20,C=CCCCCCCCCCCCCCC,5.43% [at 23.8 µM] (inactive)

row,Structure (SMILES),"activity change, negative = inhibition"
1,CC(C)CCC(=O)CCC(C)C,-5.14% (inactive)
2,CCOC(=O)C1=NN(c2ccc(Cl)cc2Cl)C(C)(C(=O)OCC)C1 (stereo not given),-9.91% (inactive)
3,CCCCCc1ccc(O)cc1,-8.51% (inactive)
4,Sc1nc2ccccc2s1,2.7% (inactive)
5,O=C(O)c1cc(Cl)cc([N+](=O)[O-])c1Cl,-6.51% (inactive)
6,Cc1ccc(=O)n(-c2ccccc2)c1,4.6% [at 53.7 µM] (inactive)
7,O=CN1CCOCC1,4.76% (inactive)
8,CC(C)=C1CC[C@@H](C)CC1=O,-0.2% (inactive)
9,CCN(CC)CCNC(C(=O)OCCC(C)C)c1ccccc1 (stereo not given),-4.71% [at 53.7 µM] (inactive)
10,O=C(/C=C/c1ccc(O)c(O)c1)O[C@@H]1C[C@@](OC(=O)/C=C/c2ccc(O)c(O)c2)(C(=O)O)C[C@@H](O)[C@@H]1O,3.12% [at 53.7 µM] (inactive)
11,CC(C)O,-5.79% (inactive)
12,CNCCS(=O)(=O)O,0.689% (inactive)
13,COP(=O)(O)OP(=O)(O)OC,-0.228% (inactive)
14,SCCSCCS,0.979% (inactive)
15,O=C(O)c1ccccc1C(=O)Nc1ccc(S(=O)(=O)Nc2nccs2)cc1,1.55% [at 53.7 µM] (inactive)
16,CCC(CC)C(C)CCOC(C)=O (stereo not given),3.42% (inactive)
17,CCCCCCCCC(=O)OCC(C)OC(=O)CCCCCCCC (stereo not given),-0.457% (inactive)
18,O=CN1CCCCC1,-1.25% (inactive)
19,COc1ccnc(CS(=O)c2nc3ccc(OC(F)F)cc3[nH]2)c1OC (stereo not given),7.18% [at 53.7 µM] (inactive)
20,CC(C)Nc1ccc(NC(C)C)c2c1C(=O)c1ccccc1C2=O,9.6% [at 53.7 µM] (inactive)
